The whole screen tested about 360,000 compounds, of which about 7,500 (2.1%) were called active. A call without a number means that no potency is given here. Not shown: some 8% with an inconclusive outcome. Only a selection was taken, and actives are over-represented in it overall. The source holds several records for some structures; these can differ, active in one and inactive in another. Unmarked numbers belong to inactive results. The call rests on the fitted dose curve; in most records, active means well fitted cell-killing curve with a large enough effect; inconclusive means small, poorly fitted or top-dose-only effect, or effect the other way, or another doubt; inactive means no such curve, though single readings can be large or run the other way.
Assay: qHTS for induction of synthetic lethality in tumor cells producing 2HG: qHTS for the HT-1080-IDH1KD cell line
Details: HT-1080 IDH1 knockdown viability, ATP luminescence, 48 h; series mostly up to 46.1 µM
How it was run: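 CellTiter-Glo luminescence after 48 h compound exposure at 37 degrees C of IDH1-knockdown HT-1080 cells in 5% FBS RPMI. %Activity scaled between DMSO wells and cell-free media wells, with curves fitted and assigned curve classes.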
Potency means the concentration at half of the fitted maximal effect.

SMILES | Potency
CNC(=O)C1CN(C(=O)c2cccc(S(=O)(=O)N3CCc4ccccc43)c2)c2ccccc2O1 (stereo not drawn) | inactive
COc1cc2ccc(C(C)=O)c(O)c2cc1OC | inactive
Cc1[nH]n(C)c(=O)c1C(=O)c1c(-c2c(Cl)cccc2Cl)noc1C | 16.4 µM (active)
Cc1ccc(S(=O)(=O)NC2CCCCCC2)cc1 | inactive
CCC(=O)NCc1cc(-c2nn(C)c(=O)c3ccccc23)ccc1OC | inactive
CCOC(=O)C1(C)CCCN(C(=O)c2ccc(F)c(Cl)c2)C1 (stereo not drawn) | inactive
CCCOc1ccc(C2NC(=O)NC(c3ccccc3)=C2C(C)=O)cc1OCC (stereo not drawn) | inactive
COc1ccc(CC2c3cc(OC)c(OC)cc3CC[N+]2(C)CCC(=O)OCCCCCOC(=O)CC[N+]2(C)CCc3cc(OC)c(OC)cc3C2Cc2ccc(OC)c(OC)c2)cc1OC (stereo not drawn) | 20.6 µM (active)
O=C(Cn1c(NCCO)nc2ccccc21)c1ccc(Cl)cc1Cl | 20.6 µM (active)
CCC(=O)c1ccc(N2CCN(C(=O)c3cc([N+](=O)[O-])ccc3F)CC2)c(F)c1 | inactive
COc1ccc(C(C[N+](=O)[O-])n2nc(C)cc2C)cc1 (stereo not drawn) | 14.6 µM (active)
CCCCC[C@H](C)N1C[C@@H](COCc2ccccc2)Oc2cc(N3CCC[C@@H]3CO)ccc2S1(=O)=O | inactive
O=c1c2c3c(sc2n(CCN2CCCC2)c(=O)n1Cc1ccccc1)CCCCC3 | inactive
O=C(Nc1ccccc1Cl)/C(Cl)=C(\Cl)S(=O)c1ccccc1 (stereo not drawn) | 6.51 µM (active)
COC(=O)c1ccc2nc(-c3ccc(C)cc3)c(Cc3ccc(OC)cc3C)n2c1 | inactive
Cc1nc2ccccc2nc1CC(O)(c1ccccc1)c1ccccc1 | inactive
CCCNC(=O)C1(C)CCN(Cc2ccc(Cl)c(Cl)c2)C1 (stereo not drawn) | inactive
Cc1cc(C(C)(C)C)cc(C)c1N | inactive
CCOC(=O)C1=C(C)Nc2nc3ccccc3n2C1c1cccs1 (stereo not drawn) | inactive
CCN(CC)C(=O)C(C)N1c2cccc3cccc(c23)S1(=O)=O (stereo not drawn) | inactive
CC1(C(=O)NS(=O)(=O)c2ccc(C#N)cc2)CCN1C(=O)c1ccc(C2CCCCC2)cc1 (stereo not drawn) | inactive
COc1cc(/C=N/NC(=O)c2cc(-c3ccccc3C)nc3ccccc23)cc(OC)c1O | inactive
CC(C)C[C@@H]1Cc2[nH][nH]c(=O)c2[C@H](CCc2ccccc2)O1 | inactive
CN(C)S(=O)(=O)Oc1ccccc1C(=O)Nc1ccccc1Cl | inactive

SMILES | Potency
CCc1ccc(OC2(C)CCN(CCOc3ccc(C)cc3)C2)cc1 (stereo not drawn) | inactive
CCc1nc2c(=O)[nH]cnc2o1 | inactive
COc1ccccc1N1CCN(C(=O)c2cc(=O)c3cc(C)cc(C)c3o2)CC1 | 0.0103 µM (active)
CC(=O)NC(c1ccccc1)c1nc(-c2ccccc2C)cs1 (stereo not drawn) | inactive
COCC(C)NC(=O)COc1nncc2ccccc12 (stereo not drawn) | inactive
CCOC(=O)Cc1ncccc1C(=O)Nc1ccc(OC(F)(F)F)cc1 | 20.6 µM (active)
COc1cccc(CNC(=O)[C@@H]2CCCN2C(=O)[C@@H]2CCCN2C(=O)c2ccccc2)c1 | inactive
CCN(CC)C(=O)C1=C(C)N(Cc2ccccc2)C(=O)C(CC(=O)NC(c2ccccc2)c2ccccc2)C1 (stereo not drawn) | inactive
O=C(COC(=O)c1cncc(Br)c1)Nc1ccc(S(=O)(=O)N2CCOCC2)cc1 | inactive
O=[N+]([O-])c1ccccc1S(=O)(=O)Nc1cccc2cccnc12 | 11.6 µM (active)
CCOc1ncccc1C(=O)Nc1ccc2c(c1)OCCO2 | inactive
Cc1cccc(NC(=O)COC(=O)c2ccccc2OCc2cccc(Br)c2)c1 | inactive
Cc1ccccc1OCCOc1ccc([N+](=O)[O-])cc1/C=N/n1cnnc1 | 4.61 µM (active)
Cc1nc(/N=C(\N)NC(=O)NC2CCCCC2)nc2ccccc12 | 14.6 µM (active)
C[C@@H]1CN([C@@H](C)CO)S(=O)(=O)c2ccc(-c3ccc(C(=O)N(C)C)cc3)cc2O[C@@H]1CN(C)Cc1ccccc1C(=O)O | inactive
Cc1ccc(CNC(=O)CCNC(=O)Cn2ccc3ccccc3c2=O)cc1 | inactive
CCOCc1nnc(NC(=O)CSc2ccc(C)cc2)s1 | inactive
Cc1ccc(C)n1NC(=O)c1ccc([N+](=O)[O-])cc1 | inactive
CCCc1cc(=O)[nH]c(SCC(=O)OCc2ccccc2)n1 | inactive
NCCCCC(C(=O)O)N(C(=O)OCc1ccccc1)C(=O)OCc1ccccc1 (stereo not drawn) | inactive
Oc1c(Br)cccc1/C=N/Nc1c(F)c(F)c(F)c(F)c1F | inactive
COc1cccc(-c2cc(NC(C)=O)c3ncc(-c4cccc(C(C)=O)c4)n3c2)c1 | inactive
CN(C)C(CNC(=O)c1cc(Br)c(Br)s1)c1ccco1 (stereo not drawn) | inactive
CCc1nc2ccc(C(=O)Nc3cc(-c4ccccc4)ccc3OC)cn2c1N(CC)CC(=O)N(C)C | inactive

— PubChem BioAssay AID686971 (National Center for Advancing Translational Sciences (NCATS), 2013)
